Assay outcomes from PubChem.
Compounds with a hit are over-represented: about 12% of the library has one in this group of screens.
ROMK primary: modulates human ROMK potassium channel activity. AID 1918. B-score at 10 µM. 130,000 tested, 2% active. P48048. Tet-inducible ROMK, thallium flux fluorescence; actives lie on both sides;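 active = signal ratio slope over the read window, or its plate-corrected B-score, at least 3 SD from the plate mean, either direction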;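 also: B-score of the F/F0 ratio slope over 7 to 12 s after thallium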
Target sequence (P48048 whole entry, looked up): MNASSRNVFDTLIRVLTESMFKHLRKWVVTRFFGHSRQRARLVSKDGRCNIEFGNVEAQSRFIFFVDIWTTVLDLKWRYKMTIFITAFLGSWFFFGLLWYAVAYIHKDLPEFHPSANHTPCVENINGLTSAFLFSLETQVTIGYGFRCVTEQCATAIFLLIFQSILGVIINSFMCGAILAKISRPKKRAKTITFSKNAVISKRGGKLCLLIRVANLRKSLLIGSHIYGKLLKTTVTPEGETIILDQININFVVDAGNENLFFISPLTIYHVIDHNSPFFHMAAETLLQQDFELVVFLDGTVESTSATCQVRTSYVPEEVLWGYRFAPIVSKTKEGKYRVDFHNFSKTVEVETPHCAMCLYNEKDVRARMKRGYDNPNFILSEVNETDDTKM
L major viab: Leishmania major promastigote growth inhibition. 200,000 tested, 9% active. Leishmania major promastigotes, resazurin fluorescence viability. inhibition, % at 10 µM; in the data active = inhibition above about 50%;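 also: promastigotes grown with compound for 44 hours at 28 °C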
KCC2 mod: modulates chloride dependent transport by human KCC2; Q9H2X9; KCC2 cells, thallium flux FluoZin-2 fluorescence; B-score of Tl+ flux slope (higher = more flux/activation; lower = inhibition) at 10 µM; 190,000 tested, 2.2% active; AID 1456;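 active = thallium flux slope and its plate-corrected score both differing from the plate sample mean at a set confidence after two filtering rounds, in either direction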;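 also: slope of fluorescence scaled to starting intensity during 10 to 20 s after thallium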
WT yeast gro inh: growth inhibition of WT yeast, mitochondrial fusion screen | 190,000 tested, 2.1% active | inhibition, % at 10 µM | mitochondrial fusion phenotypic screen, WT strain | AID 1362; in the data active = inhibition above about 58%; tested in S. cerevisiae
m-calpain inh: inhibitors of pig calpain II; 220,000 tested, 0.37% active; inhibition, % at 16 µM; purified calpain II, fluorogenic peptide substrate, 30 min;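 active = inhibition above about 50%, limit read from the data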
Lmaj promast 1uM: blocks Leishmania major promastigote growth at 1 uM, repeat screen. shares compounds with L major viab. 1,100 tested, 13% active. L. major promastigote growth, resazurin fluorescence, 48 h. inhibition, % at 1 µM;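 active = inhibition above about 50% in both repeat tests, limit read from the data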
The depositor's hits bear a star; . = not tested or not shown.

SMILES	ROMK primary	L major viab	KCC2 mod	WT yeast gro inh	m-calpain inh	Lmaj promast 1uM
CC(=O)NCCC1CCN(c2nc3nonc3nc2N(C)Cc2ccccc2)CC1	.	8	-3.6	-17	-5	.
COc1ccc(CCN2C(=O)CC(C(N)=O)SC2=Nc2ccc(F)cc2)cc1OC (configuration not stated)	0.058	0	-0.78	5	29	.
COC(=O)C(Cc1cnc(Cl)s1)(C(=O)OC)c1ccc([N+](=O)[O-])cc1[N+](=O)[O-]	0.094	63*	0.14	23	11	-15
O=C(CCl)Nc1ccc(N2CCCCCC2)cc1	-0.9	99*	-1.6	-3	18	.
OC1(c2ccc(F)cc2)CCN(Cc2ccccc2)C1 (configuration not stated)	-0.51	88*	-0.11	14	-3	4
CC(C)N(C(=O)Cn1cc(SCC(N)=O)c2ccccc21)C(C)C	0.22	15	0.25	-17	5	.
Cc1nn2c(NC(C)C)c3c(nc2c1-c1ccccc1)CCC3	.	.	-1.6	.	13	.
CN(C)S(=O)(=O)c1cccc(NC(=S)NCCCn2ccnc2)c1	-0.28	-5	-0.5	-3	-7	.
Cc1cc(C)n(CCc2nc(-c3cc4ccccc4o3)cs2)n1	.	100*	-1.2	.	-39	-2
O=C(N/N=C/c1ccccc1C(=O)O)c1ccccc1Br	0.037	-1	0.41	20	34	.
CC(=O)c1ccccc1OCCn1nnc(-c2ccc(C)cc2)n1	.	-1	-0.4	-5	1	.
COc1ccccc1C1CC(c2c(-c3ccccc3)c3cc(Cl)ccc3[nH]c2=O)=NN1S(C)(=O)=O (configuration not stated)	.	65*	0.28	-17	-72	0
COCCOc1cc(-n2ccnc2SC)c(Cl)cc1Cl	.	-1	.	11	-59	.
FC(F)(F)c1cccc(NC(=S)NCC2COc3ccccc3O2)c1 (configuration not stated)	.	51*	0.11	89*	31	.
COCCN(C(=S)Nc1cc(C)cc(C)c1)C(C)c1ccco1 (configuration not stated)	1.9	11	-1.6	61*	5	.
O=C(NCc1ccco1)c1cccc(NS(=O)(=O)c2cccc(F)c2)c1	-0.017	58*	0.13	-5	-5	-13
O=[N+]([O-])c1cc(CSC2=NCCN2)ccc1O	0.089	.	0.5	.	-12	.
Cc1nn(-c2ccccc2)c(N)c1C(O)(C(F)(F)F)C(F)(F)F	0.11	98*	1.4	7	22	-1
CN(C)CCCN1c2ccccc2CCc2ccc(Cl)cc21	.	99*	1.1	62*	16	20
COC(=O)c1c(C)oc(C)c1S(=O)(=O)NCc1cccs1	.	.	0.021	.	-13	.
Cc1cccc(NC(=S)NC2CC3CCCC(C2)N3CC(C)C)c1 (configuration not stated)	-1.8	95*	-0.0036	-6	10	5
O=C(c1ccc(COc2ccccc2Br)cc1)N1CCCCC1	-2.2	70*	-1.4	2	5	.
Clc1nc(NCc2ccco2)nc(N2CCCCC2)n1	-0.29	-12	0.71	6	-3	.
CCc1n[nH]c(=S)n1/N=C/c1ccc2c(c1)OCO2	.	-6	-0.17	15	1	.
CCOc1cccc(OCCOCCNC(C)(C)C)c1	0.4	28	0.81	8	-9	.
SMILES	ROMK primary	L major viab	KCC2 mod	WT yeast gro inh	m-calpain inh	Lmaj promast 1uM
O=[N+]([O-])c1ncn(C23CC4CC(CC(C4)C2)C3)n1	.	.	-0.0085	.	19	.
COc1cc(CC(=O)OCC(=O)Nc2ccc([N+](=O)[O-])cc2)cc(OC)c1OC	0.47	6	2.2	14	15	.
CCOC(=O)N1CCN(C(=O)c2ccccc2Oc2ccccc2)CC1	.	-3	0.42	-11	-12	.
O=C1CCC/C(=N\NC(=O)COc2ccc(Cl)cc2)C1	-0.13	-7	-0.94	-14	-11	.
COc1ccc(NC2=Nc3cccc4cccc2c34)cc1	.	74*	-1.2	13	19	27
Cc1ccc2[nH]c3c(c2c1)CCc1cn[nH]c1-3	.	52*	0.22	17	-99	-8
CN(C)c1ccc(/C=C/c2nnnn2-c2ccccc2)cc1	.	56*	-1.3	7	-130	.
Cc1cc(C)c(C(CC(=O)c2cccs2)C(C#N)C#N)c(C)c1 (configuration not stated)	0.11	92*	-0.071	-4	-24	-9
CCCCN(C)C(=O)C1CCN(CCCc2ccccc2)CC1	-3.2	82*	-1.5	5	18	.
Cc1cccc(OCc2nnc(SCC(=O)Nc3nccs3)o2)c1	.	.	0.9	.	-31	.
Cc1ccccc1NS(=O)(=O)c1cc(C(=O)NCc2ccco2)ccc1C	-1.8	59*	.	-16	10	-11
CCC[n+]1c(C)sc2c3c(ccc21)CCCC3	-0.18	100*	.	39	-22	35
Cc1c(=O)n(OCc2cccc(F)c2)c2ccccc2[n+]1[O-]	.	-5	0.39	21	-60	.
Cc1ccc(-c2cc3c(nn2)-c2ccccc2C3=O)cc1	.	.	.	52	-29	.
CNCCCN1c2ccccc2CCc2ccccc21	.	82*	0.14	-1	17	-1
CC(=O)NC1=NN(C(C)=O)C(C)(c2ccc3ccccc3c2)S1 (configuration not stated)	1.2	60*	-0.56	-20	-8	0
CN(C)C(=O)CSc1cccc2cccnc12	.	100*	8.1*	33	-300	.
COc1ccccc1-c1c(C)c(C)nc(N)c1C#N	-0.15	5	-0.091	5	-59	.
COc1ccc(/C=C2\CCCC(C(=O)C(F)(F)F)=C2O)cc1OC	-0.85	5	3.2	18	-17	.
COCc1cc(=O)[nH]c(-c2ccccc2OC(F)(F)F)n1	.	.	0.27	.	1	.
Cc1ccc(-n2nnnc2C(Cl)c2nnnn2-c2ccc(C)cc2)cc1	.	99*	-0.18	74*	18	32
CCn1c(C)c(P(c2ccccc2)c2ccccc2)[n+]2ccccc12	-0.21	94*	0.35	-4	-1	-11
CCOc1ccc(C(=O)Nc2c3c(nn2-c2cccc(Cl)c2)CS(=O)C3)cc1 (configuration not stated)	.	100*	-0.7	3	-22	11
CCOC(=O)c1cccc(Nc2nc(-c3cccnc3)nc3ccccc23)c1	0.0026	92*	-0.34	15	-24	21
COc1ccc(CCNC(=O)COc2ccc(C)nc2[N+](=O)[O-])cc1	0.19	1	0.83	3	-21	.
SMILES	ROMK primary	L major viab	KCC2 mod	WT yeast gro inh	m-calpain inh	Lmaj promast 1uM
O=C(Nc1ccc(CN2CCOCC2)cc1)c1cccs1	.	96*	1.4	14	-23	-11
Cc1ccc(S(=O)(=O)N(C)c2ccc3sc(C)nc3c2)cc1	0.8	-5	-0.34	-9	-22	.
CNc1ccc(/C=C/C(=O)c2cccc3ccccc23)cc1[N+](=O)[O-]	-0.17	99*	0.35	18	-2	.
CC[n+]1ccc(C(=O)NCc2ccccc2)cc1	0.32	-7	1	-6	-9	.
O=C(NCC1CCCO1)C1CC1(c1ccccc1)c1ccccc1 (configuration not stated)	.	-6	0.91	-10	28	.
O=C(c1ccc(S(=O)(=O)Cc2ccccc2F)c([N+](=O)[O-])c1)N1CCCCCC1	-0.76	15	-0.13	-11	14	.
